Experimental data from PubChem BioAssay AID1159580 (chemical genetic matrix, 2015).
Among all 5,500 compounds or so, about 2,000 (36%) were called active. Inconclusive results (about 18%) are left out. Cut-off read from the data, not from the text of the source: active = normalized growth mostly below about 0.91 (no sharp cut-off); inconclusive = no clear call, values can overlap the other calls; inactive = mostly above about 0.92. Some of the results follow.

Assay: chemical genetic growth profiling, strain panel (AID 1159580);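 note: tested at 20 µM; growth read once vehicle control cultures reached saturation at 30 °C; 1 = growth at the plate median or of vehicle wells; lower values mean less growth of the strain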
Conditions: growth OD
[1] = S. cerevisiae deletion strains, locus YAL013W, strain DEP1, hits give low values
[2] = S. cerevisiae deletion strains, locus YBR229C, strain ROT2, hits give low values
[3] = S. cerevisiae deletion strains, locus YDL101C, strain DUN1, hits give low values
[4] = S. cerevisiae deletion strains, locus YDR150W, strain NUM1, hits give low values
[5] = S. cerevisiae deletion strains, locus YEL061C, strain CIN8, hits give low values
[6] = S. cerevisiae deletion strains, locus YGR078C, strain PAC10, hits give low values
[7] = S. cerevisiae deletion strains, locus YHR030C, strain SLT2, hits give low values
[8] = S. cerevisiae deletion strains, locus YHR087W, strain rtc3, hits give low values
[9] = S. cerevisiae deletion strains, locus YJR043C, strain POL32, hits give low values
[10] = S. cerevisiae deletion strains, locus YJR075W, strain HOC1, hits give low values
[11] = S. cerevisiae deletion strains, locus YLR039C, strain RIC1, hits give low values
[12] = S. cerevisiae deletion strains, locus YLR058C, strain SHM2 (second series), hits give low values
[13] = S. cerevisiae deletion strains, locus YLR085C, strain ARP6, hits give low values
[14] = S. cerevisiae deletion strains, locus YLR262C, strain YPT6, hits give low values
[15] = S. cerevisiae deletion strains, locus YML094W, strain GIM5, hits give low values
[16] = S. cerevisiae deletion strains, locus YMR219W, strain ESC1, hits give low values
[17] = S. cerevisiae deletion strains, locus YMR263W, strain SAP30, hits give low values
[18] = S. cerevisiae deletion strains, locus YNL128W, strain TEP1, hits give low values
[19] = S. cerevisiae deletion strains, locus YNL153C, strain GIM3, hits give low values
[20] = S. cerevisiae deletion strains, locus YNL298W, strain CLA4 (second series), hits give low values
[21] = S. cerevisiae deletion strains, locus YNL322C, strain KRE1, hits give low values
[22] = S. cerevisiae deletion strains, locus YNR030W, strain Alg12, hits give low values
[23] = S. cerevisiae deletion strains, locus YPL055C, strain LGE1, hits give low values
[24] = S. cerevisiae deletion strains, locus YPL241C, strain CIN2, hits give low values
[25] = S. cerevisiae deletion strains, locus YPR135W, strain CTF4, hits give low values

Measured: normalized growth

COc1ccc(-n2c(-c3ccc(C)cc3)csc2=N)cc1
inactive: [1] 0.996 | [2] 1 | [3] 1 | [4] 1.02 | [5] 0.97 | [6] 1 | [7] 1.05 | [8] 0.995 | S. cerevisiae deletion strains, locus YJL187C, strain SWE1, hits give low values 0.985 | [9] 1.01 | [10] 1.01 | [11] 1.01 | [12] 1 | [13] 0.918 | [14] 1 | [15] 0.996 | [16] 1.01 | [17] 1.03 | S. cerevisiae deletion strains, locus YMR307W, strain GAS1, hits give low values 1.03 | [18] 0.992 | [19] 1.03 | [20] 0.983 | [21] 1 | [22] 0.988 | [23] 1.03 | [24] 1.01 | [25] 1.24 | S. cerevisiae strains, strain wild type, hits give low values 0.994

COc1ccc(-c2ccc(C=C(C#N)C#N)s2)cc1
inactive: [1] 0.946 | S. cerevisiae deletion strains, locus YCL061C, strain MRC1, hits give low values 0.95 | [3] 0.95 | [4] 0.967 | [5] 0.922 | [7] 0.943 | [8] 0.939 | [9] 0.958 | [10] 1.01 | [12] 0.971 | [13] 0.912 | [14] 0.832 | [15] 0.899 | [16] 0.969 | [17] 0.974 | [18] 0.977 | [19] 0.938 | [20] 0.895 | [21] 0.964 | [22] 0.903 | [23] 0.932 | [24] 1.07 | [25] 0.948
active: [2] 0.918 | [6] 0.925 | [11] 0.757
